Results on 13 compounds are retold here after PubChem BioAssay (NCATS).

Records with an inconclusive call do not appear. Calls of active or inactive are those of the source. Calls follow the shape of the dose curve; as a rule, active = well fitted inhibition curve with a large enough effect; inconclusive = small, poorly fitted or top-dose-only effect; inactive = flat fitted curve, though single readings scatter.

Common to all, as to assay: qHTS profiling for inhibitors of Plasmodium falciparum proliferation (AID 504749); also: nearly all actives have a fitted effect of over 60% in size
Settings in all cases: P. falciparum in erythrocytes, SYBR Green DNA, 72 h; series mostly up to 28.7 µM

One assay concerns CP269. The method in brief:
(§1)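 P. falciparum-infected erythrocytes (0.3% parasitemia, 2.5% hematocrit) incubated with compound 72 h at 37 C, 5% CO2. Parasite DNA detected by SYBR Green after lysis, overnight at room temperature; normalised to 0.29 uM artemisinin and DMSO.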

Another assay concerns CP286. The method in brief:
as §1

A further assay has as its system CP291. The method in brief:
as §1

The test system of another assay is CP297. The method, boiled down:
as §1

A further assay has as its system CP305. The method, boiled down: as §1
A further assay has as its system CP315. The method, boiled down:
as §1

The subject of a further assay is CP325. The method in brief:
as §1

The subject of the next assay is CP329. The method in brief: as §1
The subject of a further assay is CP335. The method in brief: as §1
The next assay deals with DFO2036. The method, boiled down:
as §1

In another assay the test system is DIV14. The method in brief: as §1
The test system of the next assay is DIV17. The method in brief: as §1
Another assay relates to DIV30. The method, boiled down:
as §1

Another assay concerns Dd2. The method in brief: as §1
The next assay deals with ECU. The method, boiled down:
as §1

The test system of the next assay is FAB9. The method, boiled down: as §1
In the next assay the test system is GB4. The method in brief:
as §1

The next assay deals with HB3. The method, boiled down: as §1
A further assay deals with ICS. The method, boiled down:
as §1

The next assay concerns JCK. The method in brief: as §1
Potency is read from the fitted curve at half-maximal effect.

With `CCCCNc1cc(C(=O)O)cc(S(N)(=O)=O)c1Oc1ccccc1`, the Potency result in the assay on CP269, with CP286, with CP291, in the assay on CP297, in the assay on CP305 and in the assay on CP315 was “inactive” in each case. The Potency entry with CP325, with CP335, in the assay on DFO2036, in the assay on DIV14, with DIV17 and with DIV30 was “inactive” throughout. Further, the Potency entry in the assay with Dd2, in the assay on ECU, in the assay with FAB9, in the assay on GB4, in the assay on HB3 and in the assay on ICS was “inactive” throughout. In the assay with JCK, the Potency result is “inactive”. Further, the outcome with CP329 was inactive.

In the case of `Cc1oncc1C(=O)Nc1ccc(C(F)(F)F)cc1`, the Potency result in the assay on CP269, in the assay on CP286, in the assay on CP291, in the assay with CP297, in the assay on CP305 and in the assay with CP315 was “inactive” in each case. For the same compound, the Potency entry in the assay on CP325, in the assay with CP335, in the assay on DFO2036, in the assay on DIV14, with DIV30 and with Dd2 was “inactive” in each case. In addition, the Potency entry with ECU, in the assay with FAB9 and with JCK was “inactive” in each case. In the assay on CP329, the compound was called inactive. For the same compound, the Potency in the assay with ICS is 3.16 µM (active).

`O=c1[nH]cnc2[nH]ncc12`: the Potency result in the assay on CP269, in the assay on CP286, in the assay with CP291, in the assay on CP297, in the assay on CP305 and with CP315 was “inactive” each time. In addition, the Potency result in the assay with CP325, in the assay with CP335, with DFO2036, in the assay on DIV14, in the assay with DIV17 and with DIV30 was “inactive” each time. Also, the Potency result in the assay with Dd2, in the assay on ECU, in the assay with FAB9, with GB4, in the assay with HB3 and in the assay with ICS was “inactive” throughout. The Potency result with JCK was “inactive”. The result in the assay with CP329 was inactive.

For the compound `NCCCC(N)(C(=O)O)C(F)F` (centres undefined), the Potency entry in the assay with CP269, with CP286, with CP291, in the assay with CP297, with CP305 and in the assay with CP315 was “inactive” throughout. The Potency entry in the assay with CP325, with CP335, in the assay with DFO2036, in the assay with DIV14, in the assay on DIV17 and with DIV30 was “inactive” throughout. Besides, the Potency entry with Dd2, in the assay on ECU, in the assay on FAB9, in the assay with GB4, in the assay with HB3 and in the assay with ICS was “inactive” in each case. Also, the Potency entry in the assay on JCK was “inactive”. For the same compound, the call in the assay on CP329 was inactive.

For the compound `Cc1cc2c(C(C)C)c(O)c(O)c(C=O)c2c(O)c1-c1c(C)cc2c(C(C)C)c(O)c(O)c(C=O)c2c1O`, the Potency in the assay with Dd2 is 11.2 µM (active); with ICS it was 5.01 µM (active). For the same compound, in the assay on FAB9, the Potency result was “inactive”.

As for `CNC[C@H](O)c1cccc(O)c1`, the Potency result with CP269, in the assay with CP286, in the assay with CP291, with CP297, in the assay with CP305 and in the assay with CP325 was “inactive” throughout. For the same compound, the Potency result in the assay with DFO2036, in the assay on DIV14, in the assay with DIV17, in the assay with DIV30, in the assay on Dd2 and in the assay with ECU was “inactive” throughout. In addition, the Potency entry in the assay with FAB9, in the assay with GB4, in the assay on HB3, in the assay with ICS and in the assay with JCK was “inactive” in each case. Further, in the assay on CP329, the compound was called inactive.

With `Cc1ccccc1C(OCCN(C)C)c1ccccc1` (centres undefined), the Potency result in the assay on CP269, with CP297, in the assay with Dd2, in the assay on ECU, in the assay on FAB9 and in the assay with HB3 was “inactive” in each case. Moreover, the Potency in the assay on DIV14 was 6.75 µM (active); with DIV17, 7.57 µM (active).

Consider `CN1CCN(CCCN2c3ccccc3Sc3ccc(C(F)(F)F)cc32)CC1`, for which the Potency in the assay on CP269 was 15.1 µM (active); in the assay with CP286, 12.6 µM (active); with CP335 it was 5.36 µM (active); in the assay with DFO2036, 8.91 µM (active); with DIV14, 8.49 µM (active); with DIV17, 7.57 µM (active). Moreover, the Potency in the assay on DIV30 is 16.9 µM (active); in the assay on Dd2, 12.6 µM (active); with GB4, 7.57 µM (active); in the assay with ICS, 8.91 µM (active). Further, the Potency entry in the assay on FAB9 is “inactive”.

As for `C1COC(NC(C2CC2)C2CC2)=N1`, the Potency result in the assay on CP269, in the assay with CP286, in the assay on CP297, with CP305, in the assay on CP315 and in the assay on CP335 was “inactive” each time. In addition, the Potency result in the assay with DIV30, in the assay on Dd2, with FAB9, in the assay with HB3 and in the assay on JCK was “inactive” in each case.

On to `O=NN(CCCl)C(=O)NCCCl`, for which the Potency entry in the assay with CP269, in the assay on CP291, in the assay on CP297, in the assay on CP305, in the assay with CP315 and in the assay on CP325 was “inactive” throughout. Also, the Potency result in the assay on DIV14, in the assay on DIV17, in the assay on DIV30, in the assay with Dd2, in the assay on ECU and in the assay with FAB9 was “inactive” each time. Moreover, the Potency result in the assay on HB3 and in the assay on JCK was “inactive” each time. Further, the compound was classed as inactive with CP329.

As to `OC(CN1CCC(Cc2ccc(F)cc2)CC1)c1ccc(Cl)cc1` (centres undefined), the Potency is 3.55 µM (active) in the assay with CP286; 3.79 µM (active) in the assay on CP335; 1.07 µM (active) in the assay on DIV14; 0.953 µM (active) in the assay on DIV17; 1.9 µM (active) in the assay with DIV30; 2.51 µM (active) with Dd2. The Potency with ECU is 1.58 µM (active); in the assay with GB4 it was 1.2 µM (active); with HB3 it was 8.91 µM (active); in the assay on ICS, 0.355 µM (active); in the assay on JCK, 2 µM (active). Besides, the Potency result in the assay with CP315 and in the assay on CP325 was “inactive” in each case. Also, the outcome in the assay on CP329 was inactive.

As for `Nc1nc2ccc(OC(F)(F)F)cc2s1`, the Potency entry with CP269, in the assay with CP286, in the assay on CP291, with CP297, in the assay on CP305 and in the assay with CP315 was “inactive” in each case. Besides, the Potency entry with CP325, with CP335, with DFO2036, with DIV17, with DIV30 and in the assay on Dd2 was “inactive” throughout. Also, the Potency result in the assay with ECU, in the assay with FAB9, in the assay with GB4, in the assay with HB3, with ICS and in the assay with JCK was “inactive” throughout. Moreover, the compound was called inactive in the assay on CP329.

On to `CCCc1nn(C)c2c(=O)[nH]c(-c3cc(S(=O)(=O)N4CCN(C)CC4)ccc3OCC)nc12`, for which the Potency result in the assay on CP269, in the assay with CP286, in the assay with CP297, in the assay on CP305, in the assay with CP315 and in the assay on CP325 was “inactive” throughout. Besides, the Potency entry with CP335, in the assay with DFO2036, in the assay on DIV14, with DIV17, in the assay on Dd2 and in the assay on ECU was “inactive” each time. Further, the Potency entry with FAB9, in the assay on GB4, in the assay with HB3 and with JCK was “inactive” in each case. In the assay on CP329, the call was inactive. Moreover, in the assay on ICS, the Potency was 11.2 µM (active).
